KB-V1 MDR tox: kills drug-selected multidrug resistant KB-V1 cells | KB-V1 MDR cells viability, CellTiter-Glo, 72 h | Potency, µM (series often up to 46.1 µM), actives largely listed as cytotoxic | actives 3.4% (n = 400,000); also: nearly all actives have a fitted effect of over 60% in size
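Potencies derive from concentration-effect curves fitted to normalized luminescence (CellTiter-Glo) of KB-V1 cells treated for 72 h at 37 degrees C in phenol-red-free DMEM containing 10% FBS.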
KB-3-1 tox: kills parental KB-3-1 adenocarcinoma cells | actives 1.4% (n = 400,000) | AID 1347075 | KB-3-1 viability, CellTiter-Glo ATP luminescence, 72 h | Potency, µM (series often up to 46.1 µM), hits mostly cytotoxic; also: nearly all actives have a fitted effect of over 60% in size
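Parental KB-3-1 adenocarcinoma cells in phenol-red-free DMEM with 10% FBS were pin-treated with compounds at several concentrations, incubated 72 h at 37 °C, and viability read by CellTiter-Glo luminescence; concentration-effect curves were fitted after normalization.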
TDP1 cell noCPT: qHTS for Inhibitors of human tyrosyl-DNA phosphodiesterase 1 (TDP1): qHTS in cells in absence of CPT. Potency, µM (series often up to 46.2 µM), without a hit: at the highest dose activity change, negative = growth inhibition, actives largely listed as inhibitors. DT40 Tdp1-/- hTDP1 cells, no CPT, ATP luminescence, 48 h. AID 686978, 2013. actives 15% (n = 420,000); also: nearly all actives have a fitted effect of over 55% in size
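Cells were dispensed at 400 per well, compounds added by pin tool, plates incubated ≥48 hr at 37 °C, then CellTiter-Glo added for 30 min at room temperature before luminescence reading. Line: DT40 Tdp1-/- complemented with hTDP1; camptothecin omitted.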
HT1080 IDH1KD tx: HT-1080 IDH1 knockdown cell toxicity (counter line) | HT-1080 IDH1 knockdown viability, ATP luminescence, 48 h | actives 2% (n = 360,000) | Potency, µM (top dose mostly 46.1 µM), for inactives: top-dose activity, negative = toxicity, hits mostly cytotoxic | AID 686971;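 also: 0% = DMSO wells and -100% = cell-free medium wells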
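CellTiter-Glo luminescence after 48 h compound exposure at 37 degrees C of IDH1-knockdown HT-1080 cells in 5% FBS RPMI. %Activity scaled between DMSO wells and cell-free media wells, with curves fitted and assigned curve classes.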
HT1080NT lethal: kills 2HG-producing HT-1080-NT fibrosarcoma cells | actives 1.6% (n = 360,000) | HT-1080-NT fibrosarcoma viability, CellTiter-Glo ATP luminescence, 48 h | Potency, µM (top dose mostly 46.1 µM), for inactives: at the highest dose activity, negative = less viability, actives largely listed as cytotoxic;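 also: NT is the 2HG producing partner of a matched IDH1 knockdown line; 0% = DMSO-treated cells and -100% = media-only wells without cells; nearly all actives have a fitted effect of over 55% in size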
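Viability of the 2HG-overproducing fibrosarcoma line after 48 hours of compound exposure at 37 degrees C was determined by luminescence with CellTiter-Glo, and concentration-effect curves were then fitted and categorized.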
TDP1 cell CPT: growth inhibition of DT40 Tdp1-/-;hTDP1 cells with camptothecin (screen for TDP1 inhibitors); AID 686979; actives 12% (n = 420,000); chicken DT40 Tdp1-/-;hTDP1 cells + 20 nM CPT, ATP luminescence, 48 h; Potency, µM (highest dose often 46.2 µM), for inactives: top-dose activity change, negative = growth inhibition, usual class: inhibitors; also: nearly all actives have a fitted effect of over 55% in size
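Chicken DT40 Tdp1-/- cells complemented with human TDP1, 400 cells/well, exposed to compounds plus 20 nM camptothecin for at least 48 h at 37 C; viability read as ATP content by CellTiter-Glo luminescence.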
The depositor's hits bear a star; i = inactive; u = inconclusive; x = no result shown. Most compounds without a hit are left out; they make up all but 19% or so of the library. Calls follow the shape of the dose curve; as a rule, active = well fitted curve in the direction sought with a large enough effect; inconclusive = small, poorly fitted or top-dose-only effect, or another doubt; inactive = no such curve, though single readings can be large; an effect the other way counts as inactive or inconclusive. Unless noted, % is scaled to controls: 0 for no effect and ±100 for the full control effect; potency is read from the fitted curve at half-maximal effect.

SMILES	KB-V1 MDR tox	KB-3-1 tox	TDP1 cell noCPT	HT1080 IDH1KD tx	HT1080NT lethal	TDP1 cell CPT
CCOC(=O)COc1ccc2c(C)c(CCN(CC)CC)c(=O)oc2c1	x	x	-3.4%	x	x	6.5%
COc1ccc(-c2nn(-c3ccccc3)cc2C(=O)Nc2ccccc2OC)cc1	i	i	20.6µM*	x	x	16.4µM*
O=c1cc(-c2ccccc2F)nc(-c2ccccc2F)o1	u	u	-15.6%	4.7%	5.9%	-18.7%
COc1ccc(Cl)cc1C(=O)CSc1nnnn1C1CCCCC1	u	i	18.4µM*	-18.8%	-14.1%	u
O=C(Nc1cccc(C(=O)Nc2cccc(Br)c2)c1)c1ccccc1	i	u	u	-8.3%	-4.7%	23.1µM*
CN(C)c1ccc(NC(=O)CSC2=Nc3ccccc3C3=NC(CCC(=O)NCc4cccs4)C(=O)N23)cc1 (centres undefined)	i	i	u	x	x	u
O=c1c(-c2ccc(F)cc2)nc2cnc(Oc3ccccc3)nc2n1Cc1cccs1	x	x	-0.9%	x	x	u
COCCCCOc1cc2nc(N3CCCN(C)CC3)nc(NC3CCN(C)CC3)c2cc1OC	x	x	11.2µM*	8.5%	-15.3%	12.6µM*
O=C(COC(=O)COc1ccc(Cl)cc1)Nc1ccc(N2CCOCC2)cc1	i	i	6.4%	14.1%	23.3%	-1.2%
CCOC(=O)c1ccc(-c2ccc(/C=N/NC(=O)CN(c3ccccc3Cl)S(C)(=O)=O)o2)cc1	u	u	23.1µM*	-13.3%	-5.7%	u
COc1ccc(C=O)c(-c2c(CCO)sc3ccccc23)c1	i	i	u	-0.9%	0.5%	u
O=C(Nc1nnc(S(=O)(=O)N2CCCc3ccccc32)s1)c1ccccc1Br	i	i	u	x	x	u
COc1ccc(Cl)cc1NC(=O)c1nc(S(C)(=O)=O)ncc1N(Cc1ccc(C)cc1)Cc1ccco1	x	x	9.2µM*	x	x	8.2µM*
CC(=O)c1cccc(NC(=O)c2cccc3c(-c4cccc(C(N)=O)c4)coc23)c1	i	u	11.6µM*	-21.2%	u	9.2µM*
CCCc1cc(=O)[nH]c(SCC(=O)Nc2cc(S(=O)(=O)N3CCOCC3)ccc2Cl)n1	i	i	-14.5%	u	u	1.6%
c1ccc(CSc2nnc(-c3ccccc3)c(-c3ccccc3)n2)cc1	18.4µM*	i	u	-1.9%	-20.3%	u
O=C(NCc1ccc(C(F)(F)F)cc1)c1cccc2c(-c3ccc(F)c(F)c3)coc12	i	i	u	-14.8%	-21.4%	u
CCOc1ccc(-n2ccnc(SCC(=O)NCc3cccc(OC)c3)c2=O)cc1	i	i	23.1µM*	-7.2%	-6.8%	18.4µM*
C/C(=N\NC(=S)NCc1ccccc1)c1cccc(Br)c1	u	i	20.6µM*	u	-23.3%	14.6µM*
Cc1ccccc1-c1nc(CS(=O)(=O)CC(=O)NCc2cccc(Cl)c2)c(C)o1	i	i	u	x	x	16.4µM*
CN1C(C(=O)Nc2ccccn2)C(=O)c2sc(Cl)cc2S1(=O)=O (centres undefined)	x	x	7.9%	x	x	6.7%
O=C(Nc1ccc2c(c1)OCO2)c1csc([C@@H]2O[C@H](CO)[C@H](O)[C@H](O)[C@H]2O)n1	i	i	-0.7%	9.4%	-1.2%	8.4%
CC(C)C1N=C2c3ccccc3N=C(SCc3cc(=O)n4cc(Cl)ccc4n3)N2C1=O (centres undefined)	23.1µM*	u	14.6µM*	-8.4%	-5.8%	u
Cc1cccc(OCCOCCSc2ncccn2)c1	i	i	-29.6%	-2.1%	-1.2%	-9.7%
Cc1sc(NC(=O)C2CSC3(C)CCC(=O)N23)nc1-c1ccc(F)cc1 (centres undefined)	i	i	18.4µM*	-18.7%	-11.0%	14.6µM*
SMILES	KB-V1 MDR tox	KB-3-1 tox	TDP1 cell noCPT	HT1080 IDH1KD tx	HT1080NT lethal	TDP1 cell CPT
Cc1onc(-c2ccccc2Cl)c1C(=O)Nc1cccc2nsnc12	i	i	u	-1.9%	2.0%	u
CCCNC(=O)C1CCC(Cn2c(=O)c3sccc3n(Cc3cccc(OC)c3)c2=O)CC1 (centres undefined)	i	i	-15.0%	x	x	-23.2%
COC(CNC(=O)c1ccc2nc(-c3cccs3)c(-c3cccs3)nc2c1)OC	u	i	13µM*	-0.4%	0.3%	18.4µM*
COc1ccc(NC(=O)C2CCCN(c3nnc(C)c4c(C)n(-c5ccccc5)nc34)C2)cc1Cl (centres undefined)	i	i	16.4µM*	x	x	10.3µM*
Cc1c(C(=O)Nc2ccccc2Br)oc2ccc(S(=O)(=O)N3CCCCC3)cc12	i	i	u	x	x	u
O=C(Nc1ccn(-c2ccccc2)n1)c1ccc(Cl)cc1	18.4µM*	i	-24.8%	-17.4%	-3.3%	-16.6%
O=C(NC1C/C=C\C(c2ccccc2)N(c2ccccc2)C(=O)C1)OCC1c2ccccc2-c2ccccc21 (centres undefined)	i	i	0.164µM*	-11.5%	-1.6%	-82.1%
Cc1nnc(SC(=O)N2c3ccccc3Sc3ccccc32)s1	u	i	10.3µM*	7.08µM*	8.91µM*	13µM*
O=C(Nc1ncnc2c1C(c1ccccc1)c1c(ccc3ccccc13)O2)c1ccccc1 (centres undefined)	u	13µM*	x	x	x	x
COc1ccc(S(=O)(=O)N2CCN(C)CC2c2ccccc2)cc1 (centres undefined)	i	i	0.4%	0.9%	-0.7%	-1.5%
CCOC(=O)c1sc(NC(=O)c2cc3nc(-c4ccc(Br)cc4)cc(C(F)(F)F)n3n2)c(C(=O)OCC)c1C	i	u	23.1µM*	x	x	u
CCOc1ccccc1C(=O)Nc1nnc(CC)s1	i	i	20.6µM*	-1.9%	9.5%	16.4µM*
Cc1ccn2c(Nc3ccc4c(c3)OCO4)c(-c3ccco3)nc2c1	i	i	u	x	x	23.1µM*
Cc1ccc(NC(=O)c2nc(S(C)(=O)=O)ncc2N(Cc2ccco2)Cc2cccs2)cc1C	i	i	u	x	x	u
Cc1nn(-c2ccccc2)c(C)c1/C=N/NC(=O)c1cc(-c2ccc(Cl)s2)[nH]n1	11.6µM*	2.91µM*	4.11µM*	0.891µM*	0.631µM*	4.61µM*
CCc1ccc2c(c1)-c1ccccc1S(=O)(=O)N2CC(=O)N1CCC(C)CC1	i	i	18.4µM*	x	x	16.4µM*
Cc1ccc2[nH]c3c(=O)n(CC(=O)N4CCCC(C)C4)ncc3c2c1 (centres undefined)	i	i	18.4µM*	x	x	u
Cc1ncc(CN2CCCC(C(=O)Nc3ccc(-c4cccc(F)c4)cc3)C2)cn1 (centres undefined)	i	i	u	u	-29.3%	14.6µM*

Compound activity as filed in PubChem.
